The list is not random: actives were taken first. Their share in the collection is about 2.4%.
Cruzain inh noDet: blocks cruzain activity in detergent-free assay; P25779; purified cruzain, Z-FR-AMC fluorescence, no detergent; Potency, µM, for the others: max response, negative = inhibition, hits mostly inhibitors; actives 2.3% (n = 200,000);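 further: plate controls were enzyme without inhibitor for no effect and buffer without enzyme for full effect; nearly all actives have a fitted effect of over 40% in size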
Target sequence (P25779 123-467 limits assumed): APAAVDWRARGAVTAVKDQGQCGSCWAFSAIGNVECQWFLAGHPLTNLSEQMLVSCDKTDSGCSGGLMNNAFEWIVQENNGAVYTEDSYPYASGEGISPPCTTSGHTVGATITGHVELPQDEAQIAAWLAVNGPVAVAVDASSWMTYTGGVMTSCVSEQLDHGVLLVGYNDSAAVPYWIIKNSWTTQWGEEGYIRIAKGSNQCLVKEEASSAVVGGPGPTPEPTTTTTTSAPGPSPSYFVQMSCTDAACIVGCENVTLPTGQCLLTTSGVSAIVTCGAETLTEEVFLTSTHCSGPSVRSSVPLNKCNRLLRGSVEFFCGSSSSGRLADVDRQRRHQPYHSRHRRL
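Purified cruzain at 1.5 nM, pre-incubated 15 min with compound at room temperature in 100 mM sodium acetate pH 5.5, 5 mM DTT, 0.00005% Triton X-100. Reaction started with 2 uM Z-FR-AMC; AMC fluorescence increase over 60 s gives rate.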
Cruzain inh Det: inhibitors of Trypanosoma cruzi cruzain with detergent; actives 0.43% (n = 200,000); purified cruzain, Z-FR-AMC fluorescence, 0.01% Triton; P25779; Potency, µM, for the others: max response, negative = inhibition, hits mostly inhibitors;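 further: plate controls were neutral wells for no effect and buffer without enzyme for full effect; nearly all actives have a fitted effect of over 40% in size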
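In this qHTS format, compounds are incubated with 1.5 nM cruzain for 15 min at room temperature before 2 uM Z-FR-AMC is added. Release of AMC is followed at 360/450 nm, and progress is taken as the 60 s fluorescence difference.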
* = called active by the depositor; ? = inconclusive; ! = not confirmed by another sample. The call rests on the fitted dose curve; in most records, active means well fitted curve in the direction sought with a large enough effect; inconclusive means small, poorly fitted or top-dose-only effect, or another doubt; inactive means no such curve, though single readings can be large; an effect the other way counts as inactive or inconclusive. Potency means the concentration at half of the fitted maximal effect.

SMILES	Cruzain inh noDet	Cruzain inh Det
CC(=O)N1CCC2(CC1)CC(=O)c1cc(OCC(=O)NCc3ccc(C)cc3)ccc1O2	13%	-9%
CCOC(=O)N1CCN(Cc2ccccn2)CC1	-4%	-1%
O=C(CN1C(=O)C2C3CCC(C3)C2C1=O)OCC(=O)c1cccc([N+](=O)[O-])c1 (stereo not given)	-11%	0%
CCc1ccc(-n2c(=O)c3cccnc3n2CC(=O)Nc2cc(OC)ccc2OC)cc1	-1%	3%
CCOC(=O)C1=C(N)N2C(=O)C(C)SC2=C(C(=O)OC)C1c1cccc(OC)c1 (stereo not given)	-3%	-11%
CN1[C@H](CC(=O)c2ccccc2)CCC[C@H]1C[C@H](O)c1ccccc1	3%	2%
CCCn1c(C)cc(/C=C(\C#N)C(=O)OCC(=O)Nc2ccc(OC)c(Cl)c2)c1C	-12%	-10%
O=C(OC1CCN(c2ncc(C(F)(F)F)cc2Cl)CC1)c1cccc(C(F)(F)F)c1	-18%	5%
O=C(O)c1cccc(CSc2nc(-c3ccc(Cl)cc3)cc(C(F)(F)F)n2)c1	-28%	28µM*
COc1ccccc1Nc1nc(-c2sc(NC(=O)c3ccccc3)nc2C)cs1	?	3%
CCc1ccccc1NC(=O)Cn1nnc(C(=O)NCc2ccccc2Cl)c1N	-30%	1%
O=C(CSc1nc2ccccc2o1)Nc1nncs1	3%	3%
Cc1ccc([N+](=O)[O-])cc1/C=N/Nc1nnnn1-c1ccccc1	-10%	1%
Cc1[nH]c(=S)c(C#N)c(C)c1C(=O)Nc1ccccc1	-6%	2%
CCC(=O)Nc1ccc(-c2csc(NNC(C)=O)n2)cc1	-9%	-4%
COc1ccc2c(c1)CCc1sc(NC(=O)c3ccc(C)cc3)nc1-2	-8%	-6%
O=C(Nc1nnc(SCc2ccccc2)s1)c1cc2c(s1)CCCC2	?	-2%
Clc1nnc(N/N=C/c2ccccc2)c2ccccc12	4%	-7%
O=C(Nc1cccc(C(F)(F)F)c1)OCCN1CCN(Cc2ccccc2)CCC1=O	7%	-1%
CCOC(C)=O	?	3%
Brc1ccc(-c2csc(-c3ccncc3)n2)cc1	3%	-2%
COc1ccc(N(C(=O)c2ccc(C(C)(C)C)cc2)S(=O)(=O)c2ccc(Cl)cc2)cc1	10µM*	-3%
Cc1ccc(CCNC(=O)CN2N=C(c3ccc(C)cc3)CCC2=O)cc1	14%	-1%
CC(C)CC(C(=O)OCC(=O)Nc1ncc(Cl)cc1Cl)N1C(=O)c2ccccc2C1=O (stereo not given)	?	-21%
O=C(CSc1nnc(SCc2cccc3ccccc23)s1)N=Nc1c(O)[nH]c2ccccc12	7.9µM*	-4%
SMILES	Cruzain inh noDet	Cruzain inh Det
CN(C)c1ccc([C@@H]2[C@@H]([N+](=O)[O-])[C@H]3C=Cc4ccccc4N3[C@H]2C(=O)c2ccc(Cl)cc2)cc1	7.9µM*	-5%
CC1CN(C(=O)N2CCC(C(=O)NC3CCCCCC3)CC2)c2ccccc2O1 (stereo not given)	7.9µM*	-3%
O=C(CN1CCN(c2ccc(O)cc2)CC1)Nc1cc([N+](=O)[O-])ccc1Cl	25µM*	-24%
O=C(NCC1CCCO1)c1cnn2c1NC(c1ccccc1)CC2C(F)(F)F (stereo not given)	10%	-2%
C/C(N)=C(/C#N)C(=O)CSc1nc2ccccc2c(=O)n1-c1ccc(C)cc1	15%	-3%
O=C(OCc1nc2scc(-c3ccccc3)c2c(=O)[nH]1)c1cc([N+](=O)[O-])ccc1Cl	?	-4%
Cc1nonc1OCCNc1ccc([N+](=O)[O-])c2cccnc12	-15%	-12%
Cc1cc(C)cc(N(C(=O)c2ccccn2)C(C(=O)NC2CCCCC2)c2cccs2)c1 (stereo not given)	12%	3%
Cc1cc(C)c(Nc2cc(S(=O)(=O)O)c(N)c3c2C(=O)c2ccccc2C3=O)c(C)c1	?	25µM*
CCc1nc(SCC(=O)Nc2cc(C)on2)c2c(C)c(C)sc2n1	-6%	-4%
CCSc1nnc(NC(=O)c2csc3c2CCCC3)s1	?	3%
Nc1nc(SCC(=O)N2CCCC2)[nH]c(=O)c1NC(=O)c1ccco1	-9%	1%
COc1ccc(C2C(C(=O)C(C)(C)C)=C(O)C(=O)N2Cc2ccccc2)cc1 (stereo not given)	-6%	-8%
CC(C)NC(=O)C1CCN(C(=O)N2CC(C)Oc3ccccc32)CC1 (stereo not given)	3%	-3%
O=C(N/N=C/c1ccncc1)c1cccc(NC(=O)c2ccc(Cl)cc2)c1	-13%	28µM*
O=C(CCN1C(=O)c2ccccc2C1=O)Nc1ccc(-c2nc3ccccc3s2)cc1	25µM*	-2%
CCCCc1ccc(N=N/C(C(=O)Nc2ccc(NC(C)=O)cc2OC)=C(/C)O)cc1	15%	10µM*
Cc1cccc(S(=O)(=O)c2c(N)n(/N=C/c3ccco3)c3nc4ccccc4nc23)c1	-22%	-5%
COc1ccccc1CNC(=O)C(=O)NCC1OCCN1C(=O)c1cccs1 (stereo not given)	0%	5%
O=C(Nc1nc2c(s1)CCCC2)c1cc(-c2ccncc2)nc2ccccc12	?	2%
O=C(NCCc1ccccc1)c1nn(-c2ccc(F)cc2)nc1CO	-7%	2%
CCOc1ccccc1-n1c(CNc2ccc(F)cc2)nnc1SCC(=O)NCc1ccco1	?	-1%
COC(=O)c1c(NC(=O)CSc2nnc(CNc3ccc(Cl)cc3)o2)sc(C)c1C	1%	-10%
Cc1cc(C(=O)CSc2nnc(-c3cccs3)o2)c(C)n1-c1ccccc1	25µM*	3%
Cc1cccc(N=C2NC(=O)/C(=C\c3cccs3)S2)c1	32µM*	-7%
SMILES	Cruzain inh noDet	Cruzain inh Det
Cc1cc(C)c(S(=O)(=O)N2CCN(c3ccc([N+](=O)[O-])c(NCc4ccco4)c3)CC2)c(C)c1	6.3µM*	0%
Cc1ccc2c(c1)c(=O)c(C(=O)c1ccc3c(c1)OCO3)cn2Cc1cccc(F)c1	?	-1%
Cc1cc(C)c2nc(NNC(=O)c3ccc(S(=O)(=O)N4CCc5ccccc5C4)cc3)sc2c1	6.3µM*	3%
Nc1nc(SCc2ccc(Cl)cc2Cl)nc2nc3c(cc12)CCCC3	13µM*	14µM*
COc1ccc(-c2noc(Cn3c(=O)c4ccccc4n(CC(=O)Nc4cccc(C(F)(F)F)c4)c3=O)n2)cc1	16µM*	-3%
COc1ccc(NCc2cc3cc4c(cc3n(CC(=O)Nc3ccc(F)cc3)c2=O)OCCO4)cc1	20µM*	-5%
[O-]/C(=C(\C(=S)Nc1cccc2ccccc12)[n+]1ccccc1)c1ccc(Cl)s1	7.9µM*	-14%
CCCCOC(=O)CN1C(=O)c2ccc(C(=O)OCCCC)cc2C1=O	-6%	-3%
CCc1ccc2oc(-c3cc(NC(=O)c4cc(OC)c(OC)c(OC)c4)ccc3O)nc2c1	2%	-2%
Cc1ccc(-n2ncc3c(=O)[nH]c(SCC(=O)N4CCOCC4)nc32)cc1	-11%	1%
Cc1ccccc1-c1ccc(Nc2ccc(N3CCOCC3)cc2)nn1	25µM*	-9%
CCOC(=O)c1c(C)oc2c(F)c(F)c(F)c(F)c2c1=O	-4%	-2%
CCN1CCCC1Cn1cnc2c([nH]c3ccc(C)cc32)c1=O (stereo not given)	-18%	-8%
Brc1csc(CN2CCc3nc(Nc4ccccc4)ncc3C2)c1	?	-9%
Clc1cccc(N/N=C/c2ccc(N3CCOCC3)s2)c1	32µM*	-14%
